The values below come from PubChem BioAssay (NCATS).

Each structure is given as a SMILES string. Where “and” joins values, the source holds several entries; their conditions need not be identical. Equal values may be shown once. Records with an inconclusive call do not appear. Some compounds were tested as several samples or in several runs, with calls that do not always agree. Calls of active or inactive are those of the source. Unless noted, calls come from the whole dose curve; as a rule, active = well fitted curve in the direction sought with a large enough effect; inconclusive = small, poorly fitted or top-dose-only effect, or another doubt; inactive = no such curve, though single readings can be large; an effect the other way counts as inactive or inconclusive.

The target in assay [1] is Guanine nucleotide-binding protein G(i) subunit alpha-1 (Homo sapiens) (UniProt P63096). Description: qHTS Assay for Inhibitors of RGS12 GoLoco Motif Activity (Green Fluorophore) (AID 879).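 Note: 0% = labeled peptide with Gαi1 and full inhibition = labeled peptide alone without protein; negative values mean loss of peptide binding seen as reduced polarization.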 An outline of the steps: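 Fluorescence polarization assay: 50 nM Gαi1 with 10 nM FITC-labeled RGS12 GoLoco peptide in 10 mM Tris pH 7.5, 150 mM NaCl, 0.1 mM GDP, 0.05% NP40, 10 min at room temperature with compound.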

A short description of assay [2]: Cellular Toxicity (caspase-3) HUV-EC-C (AID 656).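 Note: 0% = DMSO basal and 100% = 100 µM tamoxifen.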 An outline of the steps: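 HUV-EC-C cells (1000/well) in complete medium, compound-treated 16 h at 37 °C; caspase-3/7 activity read by Caspase-Glo 3/7 luminescence. Normalized to DMSO (basal) and 100 uM tamoxifen (100%); AC50 from Hill-equation concentration-response fits.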
The nature of assay [3]: Cellular Toxicity (caspase-3) MRC-5 (AID 659).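 For caspase-3 activation: 0% = DMSO basal and 100% = 10 µM staurosporine.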 Note: potency is the fitted concentration of half-maximal effect. As to conditions: Potency: caspase-3 activation. An outline of the steps: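 Concentration-dependent caspase 3/7 activation is measured in human normal lung fibroblasts (MRC-5) following 16-hour treatment. AC50 values come from standard Hill-equation modeling of luminescence normalized to DMSO and 10 uM staurosporine.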
A short description of assay [4]: Cellular Toxicity (caspase-3) Mesangial (AID 660).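 Note: cells exposed to compound for 16 h before the caspase read.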 An outline of the steps:
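Human renal glomerular mesangial cells (1000/well) were treated with compounds for 16 h at 37 °C in complete medium, then caspase 3/7 activity was read by Caspase-Glo luminescence. Data were normalized to DMSO and 100 uM tamoxifen; AC50 from Hill fits.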

Assay [5] can be described thus: Cellular Toxicity (caspase-3) SK-N-SH (AID 661).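 Note: 0% = DMSO basal and 100% = 10 µM staurosporine.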 The conditions noted are these: SK-N-SH caspase-3 activation, qHTS; caspase-3 activation: at 91.7 µM (top of the series), DMSO as zero, staurosporine as full. The procedure, abridged: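 SK-N-SH human neuroblastoma cells (1500/well) were treated with compounds for 16 hr at 37 °C in complete medium; caspase 3/7 activity was read by Caspase-Glo luminescence. AC50 came from Hill fits of data normalized to DMSO and 10 uM staurosporine.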

Assay [6] can be described thus: Cellular Toxicity (caspase-3) Hek293 (AID 664).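 Note: cells exposed to compound for 16 h at 37 °C before readout.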 An outline of the steps: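 HEK293 cells were exposed to compounds in complete medium for 16 hr at 37 °C, then caspase-3/7 activity was read by Caspase-Glo 3/7 luminescence after 20 min at room temperature. Data normalized to DMSO and 100 uM tamoxifen; AC50 from Hill fits.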
A short description of assay [7]: Cellular Toxicity (caspase-3) N2a (AID 665).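 Note: compound exposure lasted 16 h at 37 °C before readout.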 The procedure, abridged:
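Mouse N2a neuroblastoma cells (1500/well) were treated with compounds for 16 h at 37 °C, then caspase-3/7 activity was read by Caspase-Glo luminescence after 1 h at room temperature. Data were normalized to DMSO and 10 uM staurosporine; AC50 from Hill fits.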

Assay [8] in a line: Cellular Toxicity (caspase-3) Renal Proximal Tubule (AID 667).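 Note: cells exposed to compound for 16 hours at 37 °C before detection; 0% = DMSO basal and 100% = 10 µM staurosporine.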 An outline of the steps:
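Freshly isolated primary rat kidney proximal tubule cells, 1000/well, treated 16 hr at 37 °C, then Caspase-Glo 3/7 luminescence after 1 hr. Normalized to DMSO and 10 uM staurosporine; AC50 from Hill fit.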

The nature of assay [9]: qHTS Assay for Identification of Small Molecule Antagonists for Thrombopoietin (TPO) Signaling Pathway (AID 918). Note: potency is the fitted concentration of half-maximal effect; nearly all actives have a fitted effect of over 60% in size. As to conditions: TPO-dependent cell signaling reporter, antagonist mode. An outline of the steps:
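Murine Ba/F3 cells stably expressing human TPO receptor and a Glycoprotein IIb promoter–luciferase reporter were IL-3-starved overnight, treated with compounds plus TPO (26 pM final, its EC50) for 24 hrs at 37 C, then read by luminescence.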

The nature of assay [10]: Cellular Toxicity (caspase-3) HepG2 (AID 654).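 Note: cells exposed to compound for 16 hours before reading; 0% = DMSO alone and 100% = caspase signal from 100 µM tamoxifen.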 An outline of the steps: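 HepG2 cells (1500/well) in complete medium were treated with compounds for 16 hr at 37 °C. Caspase-3/7 activity was then read as luminescence from peptide-aminoluciferin cleavage. AC50 came from Hill fits, normalized to DMSO and 100 uM tamoxifen.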
The nature of assay [11]: Cellular Toxicity (caspase-3) Jurkat (AID 655).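 Note: cells exposed to compound for 16 h at 37 °C before reading.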 The procedure, abridged: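 Jurkat cells (5000/well) in complete medium exposed 16 h at 37 C; caspase-3/7 activity read by Caspase-Glo luminescence after 20 min at room temperature. Normalized to DMSO and 100 uM tamoxifen; AC50 from Hill fits.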
A short description of assay [12]: Cellular Toxicity (caspase-3) BJ (AID 658).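 Note: 0% = DMSO basal and 100% = 10 µM staurosporine.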 An outline of the steps: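 Readout: Caspase-Glo 3/7 luminescence increase in BJ cells after 16 hr treatment at 37 °C. Staurosporine and tamoxifen served as positive controls; AC50 values came from Hill modelling of data normalized to DMSO and 10 uM staurosporine.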
Assay [13] addresses Cytochrome P450 2D6 (Homo sapiens) (UniProt P10635). Description: qHTS Assay for Inhibitors and Substrates of Cytochrome P450 2D6 (AID 891). Note: nearly all actives have a fitted effect of over 60% in size. Note: potency is the fitted concentration of half-maximal effect. The procedure, abridged:
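Human CYP2D6 (5 nM) with 30 uM Luciferin-ME EGE (at Km) in 100 mM KPO4, compound preincubated 10 min, then NADPH regeneration system for 60 min at room temperature. Luciferin read by luminescence; normalized to 1.43 uM quinidine.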
Background: In qHTS, concentration-response curves come from the screen itself.

A short description of assay [14]: Confirmation and Secondary Assay for Modulators of Hemoglobin Beta Chain Splicing at IVS2 654 locus (AID 910).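 Note: HeLa cells stably carrying EGFP split by mutant beta-globin IVS2-654 intron; per-well total GFP intensity by laser scanning cytometry after 2-day treatment; % of control where 0% means no effect.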 An outline of the steps: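 Readout: per-well total peak green fluorescence (488 nm ex, 500–520 nm em) from objects 5–250 µm, reflecting correct splicing of an EGFP-654 reporter. Compounds were applied for 2 days at 37 °C to overnight-plated HeLa EGFP-654 cells; controls were DMSO and 500 nM IVS2-654 PNA.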

The target of assay [15] is Cytochrome P450 2C9 (Homo sapiens) (UniProt P11712). Description: qHTS Assay for Inhibitors and Substrates of Cytochrome P450 2C9 (AID 883). Note: nearly all actives have a fitted effect of over 60% in size. Note: potency is the fitted concentration of half-maximal effect. The procedure, abridged:
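Inhibition of CYP2C9 is scored as loss of luminescence, with 57uM sulphaphenazole defining 100% inhibition. Substrate Luciferin-H is used at 100uM, equal to its KM; enzyme at 10nM in 25mM KPO4, 60 min at 37C with NADPH regeneration.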

The target of assay [16] is Cytochrome P450 3A4 (Homo sapiens) (UniProt P08684). Description: qHTS Assay for Inhibitors and Substrates of Cytochrome P450 3A4 (AID 884). Note: % is set by controls: 0 for no effect and ±100 for the full control effect; nearly all actives have a fitted effect of over 50% in size. The procedure, abridged:
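20 nM human CYP3A4 with 25 uM Luciferin-PPXE (at KM) in 200 mM KPO4, preincubated 10 min with compound; NADPH regeneration started a 60 min RT reaction. Luciferin detected by luminescence, normalized to 57 uM ketoconazole as full inhibition.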

A short description of assay [17]: qHTS Assay for Identification of Small Molecule Antagonists for NFkB Signaling Pathway (AID 895; active = well fitted inhibition curve with a large enough effect in the signal ratio, with a control signal flat, not every such curve was filed as active; the % refers to the signal ratio; note: % is set by controls: 0 for no effect and ±100 for the full control effect). The procedure, abridged:
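Beta-lactamase reporter read-out (460 and 530 nm emission ratio, 405 nm excitation, 2 hrs substrate loading RT) after 5 hr stimulation with 10 pM TNF alpha in compound-treated NFkB-bla ME-180 cells in low-serum medium.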

Assay [18] deals with Cytochrome P450 2C19 (Homo sapiens) (UniProt P33261). Description: qHTS Assay for Inhibitors and Substrates of Cytochrome P450 2C19 (AID 899). Note: nearly all actives have a fitted effect of over 60% in size. Note: potency is the fitted concentration of half-maximal effect. The procedure, abridged: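 5nM enzyme + 10uM Luciferin-H EGE (=KM), 50mM KPO4; cpd pin-transferred, 10 min 37C; NADPH regen, 60 min 37C; stopped w/ luciferin detection reagent, 20 min; luminescence. Normalized to 57uM ketoconazole (AC100).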

Assay [19] can be described thus: qHTS Assay for Identification of Small Molecule Agonists for Hypoxia Response Element Signaling Pathway (AID 914; active = well fitted activation curve with a large enough effect in the signal ratio, with a control signal flat, not every such curve was filed as active; the % refers to the signal ratio; note: % of control where 0% means no effect). The conditions noted are these: ME-180 (cervical carcinoma) HRE-bla reporter, beta-lactamase ratio, CoCl2, 17 h; stronger effect = higher value. The procedure, abridged:
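Reporter activity (beta-lactamase, CCF4 460nm/530nm ratio) in HRE-bla ME-180 cells is recorded after 17 h compound exposure with EC50 CoCl2 at 37 degrees Celsius. AC50 values come from titration data.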

Assay [20] is described as follows: qHTS Assay for Identification of Small Molecule Agonists for Thrombopoietin (TPO) Signaling Pathway (AID 917). Note: % is set by controls: 0 for no effect and ±100 for the full control effect. The procedure, abridged: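 Murine Ba/F3 cells expressing human TPO receptor and GPIIb-promoter luciferase, IL-3-starved overnight, given compound plus TPO at 26 pM (EC50). After 24 h at 37 C, 5% CO2, luminescence read.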

Chain of Cytochrome P450 2D6 (Homo sapiens) (P10635 whole entry, looked up): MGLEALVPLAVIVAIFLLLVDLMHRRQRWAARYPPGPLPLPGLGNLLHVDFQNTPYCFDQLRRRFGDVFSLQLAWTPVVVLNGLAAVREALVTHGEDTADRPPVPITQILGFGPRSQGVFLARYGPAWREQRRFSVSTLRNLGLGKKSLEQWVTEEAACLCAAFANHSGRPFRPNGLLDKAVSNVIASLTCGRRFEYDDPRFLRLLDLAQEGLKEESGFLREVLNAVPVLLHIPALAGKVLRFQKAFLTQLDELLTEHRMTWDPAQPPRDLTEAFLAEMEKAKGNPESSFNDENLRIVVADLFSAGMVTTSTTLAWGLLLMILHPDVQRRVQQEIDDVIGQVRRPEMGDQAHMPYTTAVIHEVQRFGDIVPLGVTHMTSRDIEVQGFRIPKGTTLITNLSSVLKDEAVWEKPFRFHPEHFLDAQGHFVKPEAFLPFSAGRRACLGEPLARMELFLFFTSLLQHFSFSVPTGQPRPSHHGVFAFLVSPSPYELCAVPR
Chain of Guanine nucleotide-binding protein G(i) subunit alpha-1 (Homo sapiens) (P63096 whole entry, looked up): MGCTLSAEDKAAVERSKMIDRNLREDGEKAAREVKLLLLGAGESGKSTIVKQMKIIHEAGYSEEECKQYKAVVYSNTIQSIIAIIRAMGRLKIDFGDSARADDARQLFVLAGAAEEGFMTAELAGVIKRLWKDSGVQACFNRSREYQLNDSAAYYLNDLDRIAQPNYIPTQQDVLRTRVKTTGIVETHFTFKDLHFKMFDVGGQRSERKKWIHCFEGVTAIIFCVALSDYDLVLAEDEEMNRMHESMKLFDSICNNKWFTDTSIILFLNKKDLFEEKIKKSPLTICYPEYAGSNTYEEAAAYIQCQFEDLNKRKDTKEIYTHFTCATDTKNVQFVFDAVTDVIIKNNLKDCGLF
Chain of Cytochrome P450 2C19 (Homo sapiens) (P33261 whole entry, looked up): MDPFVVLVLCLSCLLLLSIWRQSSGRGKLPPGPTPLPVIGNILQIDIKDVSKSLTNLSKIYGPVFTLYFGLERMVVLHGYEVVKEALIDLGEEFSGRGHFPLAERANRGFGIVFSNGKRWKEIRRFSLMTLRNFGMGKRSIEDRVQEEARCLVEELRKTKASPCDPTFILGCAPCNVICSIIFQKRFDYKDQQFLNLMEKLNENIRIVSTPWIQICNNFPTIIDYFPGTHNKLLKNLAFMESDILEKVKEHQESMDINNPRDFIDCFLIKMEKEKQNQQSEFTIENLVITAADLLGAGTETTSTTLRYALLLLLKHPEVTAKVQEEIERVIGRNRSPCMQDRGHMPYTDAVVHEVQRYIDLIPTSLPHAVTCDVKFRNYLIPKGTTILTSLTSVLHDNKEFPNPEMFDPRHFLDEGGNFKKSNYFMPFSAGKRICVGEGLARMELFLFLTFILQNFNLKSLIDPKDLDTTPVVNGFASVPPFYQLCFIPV
Chain of Cytochrome P450 3A4 (Homo sapiens) (P08684 whole entry, looked up): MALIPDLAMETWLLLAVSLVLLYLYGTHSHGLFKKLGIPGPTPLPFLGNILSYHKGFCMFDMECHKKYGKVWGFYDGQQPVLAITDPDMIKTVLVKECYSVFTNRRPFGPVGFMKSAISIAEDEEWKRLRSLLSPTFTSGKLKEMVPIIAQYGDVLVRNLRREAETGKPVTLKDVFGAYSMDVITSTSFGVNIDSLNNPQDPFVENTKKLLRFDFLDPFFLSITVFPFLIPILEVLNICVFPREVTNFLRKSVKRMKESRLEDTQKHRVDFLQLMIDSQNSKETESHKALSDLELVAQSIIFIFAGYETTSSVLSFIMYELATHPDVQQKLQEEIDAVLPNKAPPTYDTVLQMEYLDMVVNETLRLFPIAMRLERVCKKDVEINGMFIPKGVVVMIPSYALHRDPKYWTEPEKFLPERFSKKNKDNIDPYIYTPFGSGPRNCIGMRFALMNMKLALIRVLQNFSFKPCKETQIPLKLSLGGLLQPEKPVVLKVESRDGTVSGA
Chain of Cytochrome P450 2C9 (Homo sapiens) (P11712 whole entry, looked up): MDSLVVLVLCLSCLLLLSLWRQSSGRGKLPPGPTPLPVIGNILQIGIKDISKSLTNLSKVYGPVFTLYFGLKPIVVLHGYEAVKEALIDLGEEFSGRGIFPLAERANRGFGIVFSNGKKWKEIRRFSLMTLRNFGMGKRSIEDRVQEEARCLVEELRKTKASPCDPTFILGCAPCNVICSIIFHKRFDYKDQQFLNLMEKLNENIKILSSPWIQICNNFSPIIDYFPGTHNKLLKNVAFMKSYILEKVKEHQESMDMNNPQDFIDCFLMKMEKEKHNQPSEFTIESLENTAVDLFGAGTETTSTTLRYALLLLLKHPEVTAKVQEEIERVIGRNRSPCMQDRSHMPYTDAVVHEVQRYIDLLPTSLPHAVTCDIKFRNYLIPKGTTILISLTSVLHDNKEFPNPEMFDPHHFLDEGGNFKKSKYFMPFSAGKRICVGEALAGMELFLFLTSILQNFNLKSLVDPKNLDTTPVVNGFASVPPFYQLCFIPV

With `CCOC(=O)c1cnc2c(cnn2CC)c1NN=C(C)C`, the Potency result in assay [1] was “inactive”.
As for `COC(=O)[C@H]1[C@H]2C[C@@H]3c4[nH]c5cc(OC)ccc5c4CCN3C[C@H]2C[C@@H](OC(=O)c2cc(OC)c(OC)c(OC)c2)[C@@H]1OC`, the call in assay [2], in [4], in [6], in assay [7] and in assay [8] was inactive. The Potency in [3] and in assay [9] was 31.6 µM (active) each time. The caspase-3 activation in assay [5] is 87.8% (active). Further, the Potency result in [1] is “inactive”.
As for `OCCN1CCN(CCCN2c3ccccc3C=Cc3ccccc32)CC1`, the Potency entry in [1] was “inactive”.
Consider `COc1ccc(CN(CCN(C)C)c2ccccn2)cc1`, for which the result in [10], in assay [2], in assay [12], in assay [4], in assay [6] and in assay [7] was inactive. Also, the call in assay [8] and in assay [14] was inactive. The Potency result in assay [11], in assay [3] and in assay [1] was “inactive” throughout. Further, the caspase-3 activation in [5] was -0.853% (inactive). Moreover, in [13], the Potency is 501 nM (active) and 126 nM (active).
For `NCCCNCCSP(=O)(O)O`, in [1], the Potency entry was “inactive”.
In the case of `CCCCOCCOCCOCc1cc2c(cc1CCC)OCO2`, the outcome in assay [10], in [2], in [12], in assay [4], in assay [6] and in assay [7] was inactive. Besides, the call in assay [8] was inactive. Moreover, the Potency entry in [11] and in [3] was “inactive” each time. Moreover, the caspase-3 activation in assay [5] was 1.34% (inactive).
Regarding `NC(=O)N1c2ccccc2C=Cc2ccccc21`, the compound was classed as inactive in assay [10], in assay [2], in [12], in assay [4], in [6] and in assay [7]. Besides, the call in [8], in assay [16] and in assay [14] was inactive. In addition, the Potency result in assay [11], in [3], in [1], in [15], in assay [13] and in assay [17] was “inactive” in each case. Besides, the Potency result in assay [18] was “inactive”. Moreover, in assay [5], the caspase-3 activation was 0.961% (inactive). For the same compound, the activation in [19] was -7.9% (inactive) and -9.09% (inactive) and -6.88% (inactive).
For `O=c1[nH]c(=O)n([C@H]2C[C@H](O)[C@@H](CO)O2)cc1Br`, the compound was called inactive in [10], in [2], in [12], in [4], in [6] and in [7]. The compound was classed as inactive in assay [8], in assay [16] and in assay [20]. The Potency entry in assay [11], in assay [3], in [1] and in assay [17] was “inactive” throughout. For the same compound, the caspase-3 activation in [5] is -0.482% (inactive).
Regarding `CCNC(=O)N1CCN(CCCC(c2ccc(F)cc2)c2ccc(F)cc2)CC1`, the Potency entry in assay [1] is “inactive”.
Regarding `CCO/C([O-])=N/c1c[n+](N2CCOCC2)no1`, the Potency result in assay [1], in assay [15], in [13] and in assay [18] was “inactive” in each case. Also, the compound was called inactive in [14].
With `Cc1scc2c1N(C(=O)CN1CCN(C)CC1)c1ccccc1NC2=O`, in assay [1], the Potency entry was “inactive”. In addition, the Potency in assay [15] was 2.51 µM (active); in assay [13] it was 5.01 µM (active); in assay [18] it was “inactive and 3.98 µM (active)”. Moreover, the outcome in assay [16] and in assay [14] was inactive.
